Assay results published in PubChem BioAssay AID1159580 (chemical genetic matrix, 2015).
In all, about 5,500 compounds went through this assay and about 2,000 (36%) were called active. Another 18% or so got no clear call; they are omitted. Rule as the data show it: active = normalized growth mostly below about 0.91 (no sharp cut-off); inconclusive = no clear call, values can overlap the other calls; inactive = mostly above about 0.92. The list shows a part of the results.

Assay: chemical genetic growth profiling, strain panel (AID 1159580);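 also: tested at 20 µM; growth read once vehicle control cultures reached saturation at 30 °C; 1 = growth at the plate median or of vehicle wells; lower values mean less growth of the strain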
Settings: growth OD

Measured: normalized growth

C=CCSCC1Nc2cc(Cl)c(S(N)(=O)=O)cc2S(=O)(=O)N1 (configuration not stated)
inactive: S. cerevisiae deletion strains, locus YJR075W, strain HOC1, hits give low values 1.01 | S. cerevisiae deletion strains, locus YKL009W, strain mrt4, hits give low values 1.02 | S. cerevisiae deletion strains, locus YKL068W, hits give low values 1.02 | S. cerevisiae deletion strains, locus YKL085W, strain MDH1 (second series), hits give low values 1 | S. cerevisiae deletion strains, locus YKL085W, strain MDH1, hits give low values 1 | S. cerevisiae deletion strains, locus YKL160W, strain elf1, hits give low values 0.994 | S. cerevisiae deletion strains, locus YKL190W, strain CNB1, hits give low values 1.01 | S. cerevisiae deletion strains, locus YKR001C, strain vps1, hits give low values 1.02 | S. cerevisiae deletion strains, locus YKR026C, strain gcn3, hits give low values 1 | S. cerevisiae deletion strains, locus YKR091W, strain srl3, hits give low values 1 | S. cerevisiae deletion strains, locus YLL001W, strain dnm1, hits give low values 0.997 | S. cerevisiae deletion strains, locus YLL026W, hits give low values 0.998 | S. cerevisiae deletion strains, locus YLL041C, strain sdh2, hits give low values 1 | S. cerevisiae deletion strains, locus YLR027C, strain aat2, hits give low values 0.996 | S. cerevisiae deletion strains, locus YLR039C, strain RIC1, hits give low values 1.02 | S. cerevisiae deletion strains, locus YLR058C, strain SHM2, hits give low values 1.01 | S. cerevisiae deletion strains, locus YLR102C, strain apc9, hits give low values 1.04 | S. cerevisiae deletion strains, locus YLR113W, strain HOG1, hits give low values 1.06 | S. cerevisiae deletion strains, locus YLR221C, strain rsa3, hits give low values 0.988 | S. cerevisiae deletion strains, locus YLR258W, strain gsy2, hits give low values 0.998 | S. cerevisiae deletion strains, locus YLR262C, strain YPT6 (second series), hits give low values 0.989 | S. cerevisiae deletion strains, locus YLR262C, strain YPT6, hits give low values 1.04 | S. cerevisiae deletion strains, locus YLR268W, strain sec22, hits give low values 1.02 | S. cerevisiae deletion strains, locus YLR320W, strain mms22, hits give low values 0.985 | S. cerevisiae deletion strains, locus YLR330W, strain CHS5, hits give low values 1.01 | S. cerevisiae deletion strains, locus YLR342W, strain FKS1 (second series), hits give low values 0.996 | S. cerevisiae deletion strains, locus YLR342W, strain FKS1, hits give low values 1.01 | S. cerevisiae deletion strains, locus YLR357W, strain rsc2, hits give low values 0.991 | S. cerevisiae deletion strains, locus YLR370C, strain arc18, hits give low values 1 | S. cerevisiae deletion strains, locus YLR371W, strain rom2, hits give low values 1.02 | S. cerevisiae deletion strains, locus YLR384C, strain iki3, hits give low values 1 | S. cerevisiae deletion strains, locus YLR418C, strain cdc73, hits give low values 1.04 | S. cerevisiae deletion strains, locus YML016C, strain PPZ1, hits give low values 1.01 | S. cerevisiae deletion strains, locus YML032C, strain rad52, hits give low values 1.03 | S. cerevisiae deletion strains, locus YML120C, strain ndi1, hits give low values 1 | S. cerevisiae deletion strains, locus YML124C, strain tub3, hits give low values 1.02 | S. cerevisiae deletion strains, locus YMR058W, strain fet3, hits give low values 0.998 | S. cerevisiae deletion strains, locus YMR078C, strain ctf18, hits give low values 1.03 | S. cerevisiae deletion strains, locus YMR125W, strain sto1, hits give low values 0.998 | S. cerevisiae deletion strains, locus YMR129W, hits give low values 1 | S. cerevisiae deletion strains, locus YMR205C, strain PFK2, hits give low values 0.995 | S. cerevisiae deletion strains, locus YMR223W, strain ubp8, hits give low values 1.02 | S. cerevisiae deletion strains, locus YMR231W, strain pep5, hits give low values 1 | S. cerevisiae deletion strains, locus YMR263W, strain SAP30, hits give low values 1.02 | S. cerevisiae deletion strains, locus YMR307W, strain GAS1, hits give low values 1.1 | S. cerevisiae deletion strains, locus YNL067W, strain RPL9B, hits give low values 1.01 | S. cerevisiae deletion strains, locus YNL071W, strain lat1, hits give low values 0.999 | S. cerevisiae deletion strains, locus YNL128W, strain TEP1, hits give low values 1.01 | S. cerevisiae deletion strains, locus YNL153C, strain GIM3, hits give low values 1.01 | S. cerevisiae deletion strains, locus YNL183C, strain NPR1, hits give low values 0.977 | S. cerevisiae deletion strains, locus YNL209W, strain ssb2, hits give low values 0.999 | S. cerevisiae deletion strains, locus YNL233W, strain BNI4, hits give low values 0.998 | S. cerevisiae deletion strains, locus YNL248C, strain rpa49, hits give low values 0.989 | S. cerevisiae deletion strains, locus YNL250W, strain rad50, hits give low values 1.03 | S. cerevisiae deletion strains, locus YNL271C, strain bni1, hits give low values 1.03 | S. cerevisiae deletion strains, locus YNL298W, strain CLA4, hits give low values 1.04 | S. cerevisiae deletion strains, locus YNL307C, strain MCK1, hits give low values 1.01 | S. cerevisiae deletion strains, locus YNL322C, strain KRE1 (second series), hits give low values 0.995 | S. cerevisiae deletion strains, locus YNL322C, strain KRE1, hits give low values 1.01 | S. cerevisiae deletion strains, locus YNR049C, strain mso1, hits give low values 0.998 | S. cerevisiae deletion strains, locus YNR052C, strain pop2, hits give low values 1.03 | S. cerevisiae deletion strains, locus YOL006C, strain TOP1, hits give low values 1.03 | S. cerevisiae deletion strains, locus YOL012C, strain htz1 1.06 | S. cerevisiae deletion strains, locus YOL147C, strain pex11, hits give low values 1.02 | S. cerevisiae deletion strains, locus YOR001W, strain rrp6, hits give low values 0.977 | S. cerevisiae deletion strains, locus YOR061W, strain CKA2, hits give low values 1.01 | S. cerevisiae deletion strains, locus YOR069W, strain VPS5, hits give low values 1.01 | S. cerevisiae deletion strains, locus YOR070C, strain gyp1, hits give low values 1 | S. cerevisiae deletion strains, locus YOR080W, strain dia2, hits give low values 1 | S. cerevisiae deletion strains, locus YOR083W, strain WHI5, hits give low values 0.999 | S. cerevisiae deletion strains, locus YOR106W, strain vam3, hits give low values 0.985 | S. cerevisiae deletion strains, locus YOR136W, strain idh2, hits give low values 1.03 | S. cerevisiae deletion strains, locus YOR144C, strain elg1, hits give low values 1.02 | S. cerevisiae deletion strains, locus YOR184W, strain ser1, hits give low values 1.03 | S. cerevisiae deletion strains, locus YOR231W, strain MKK1, hits give low values 1.03 | S. cerevisiae deletion strains, locus YOR265W, strain rbl2, hits give low values 1.03 | S. cerevisiae deletion strains, locus YOR270C, strain vph1, hits give low values 0.974 | S. cerevisiae deletion strains, locus YOR290C, strain snf2, hits give low values 0.987 | S. cerevisiae deletion strains, locus YOR316C, strain cot1, hits give low values 1.03 | S. cerevisiae deletion strains, locus YPL051W, strain arl3, hits give low values 1 | S. cerevisiae deletion strains, locus YPL055C, strain LGE1, hits give low values 1.02 | S. cerevisiae deletion strains, locus YPL078C, strain atp4, hits give low values 0.989 | S. cerevisiae deletion strains, locus YPL106C, strain sse1, hits give low values 1.04 | S. cerevisiae deletion strains, locus YPL240C, strain hsp82, hits give low values 1.01 | S. cerevisiae deletion strains, locus YPL241C, strain CIN2, hits give low values 1.01 | S. cerevisiae deletion strains, locus YPL256C, strain CLN2, hits give low values 1.07 | S. cerevisiae deletion strains, locus YPR119W, strain clb2, hits give low values 1.02 | S. cerevisiae deletion strains, locus YPR141C, strain kar3, hits give low values 1.03 | S. cerevisiae deletion strains, locus YPR163C, strain tif3, hits give low values 1.02 | S. cerevisiae deletion strains, locus YPR167C, strain met16, hits give low values 1.03 | S. cerevisiae deletion strains, strain wtn01, hits give low values 1.02 | S. cerevisiae strains, strain wild type, hits give low values 1.01
